Experimental data taken from PubChem BioAssay AID1159580 (chemical genetic matrix, 2015).
Screen size: about 5,500 compounds; about 2,000 (36%) were called active. Inconclusive results (about 18%) are left out. Cut-off read from the data, not from the text of the source: active = normalized growth mostly below about 0.91 (no sharp cut-off); inconclusive = no clear call, values can overlap the other calls; inactive = mostly above about 0.92. The list shows a part of the results.

Test: chemical genetic growth profiling, strain panel (AID 1159580);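 note: tested at 20 µM; growth read once vehicle control cultures reached saturation at 30 °C; 1 = growth at the plate median or of vehicle wells; lower values mean less growth of the strain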
Settings: S. cerevisiae deletion strains, growth OD

Measured: normalized growth

NC(N)=NCCN1CCCCCCC1
active: locus YLR262C, strain YPT6 (second series), hits give low values 1.25 [resistant] | locus YNL209W, strain ssb2, hits give low values 0.87
inactive: locus YJR043C, strain POL32, hits give low values 1 | locus YJR066W, strain TOR1, hits give low values 0.932 | locus YKL009W, strain mrt4, hits give low values 1.02 | locus YKL068W, hits give low values 1.01 | locus YKL085W, strain MDH1 (second series), hits give low values 1.01 | locus YKL085W, strain MDH1, hits give low values 1.01 | locus YKL160W, strain elf1, hits give low values 1.04 | locus YKR001C, strain vps1, hits give low values 1.03 | locus YKR026C, strain gcn3, hits give low values 1.03 | locus YKR091W, strain srl3, hits give low values 1.02 | locus YLL001W, strain dnm1, hits give low values 1.02 | locus YLL026W, hits give low values 1.03 | locus YLL041C, strain sdh2, hits give low values 1.02 | locus YLR027C, strain aat2, hits give low values 1.02 | locus YLR039C, strain RIC1, hits give low values 1 | locus YLR058C, strain SHM2, hits give low values 1.01 | locus YLR102C, strain apc9, hits give low values 1.02 | locus YLR113W, strain HOG1, hits give low values 0.985 | locus YLR221C, strain rsa3, hits give low values 1.05 | locus YLR258W, strain gsy2, hits give low values 1.03 | locus YLR262C, strain YPT6, hits give low values 1.03 | locus YLR268W, strain sec22, hits give low values 1.02 | locus YLR320W, strain mms22, hits give low values 1.05 | locus YLR330W, strain CHS5, hits give low values 1.01 | locus YLR342W, strain FKS1 (second series), hits give low values 1.02 | locus YLR342W, strain FKS1, hits give low values 1.06 | locus YLR357W, strain rsc2, hits give low values 1.03 | locus YLR370C, strain arc18, hits give low values 1.03 | locus YLR371W, strain rom2, hits give low values 1.02 | locus YLR384C, strain iki3, hits give low values 1.03 | locus YLR418C, strain cdc73, hits give low values 1.03 | locus YML016C, strain PPZ1, hits give low values 1.01 | locus YML032C, strain rad52, hits give low values 1.02 | locus YML120C, strain ndi1, hits give low values 1.04 | locus YML124C, strain tub3, hits give low values 1.03 | locus YMR058W, strain fet3, hits give low values 1.02 | locus YMR078C, strain ctf18, hits give low values 1.02 | locus YMR125W, strain sto1, hits give low values 1.03 | locus YMR129W, hits give low values 1.02 | locus YMR205C, strain PFK2, hits give low values 1.05 | locus YMR223W, strain ubp8, hits give low values 1.02 | locus YMR231W, strain pep5, hits give low values 1.04 | locus YMR307W, strain GAS1, hits give low values 0.992 | locus YNL067W, strain RPL9B, hits give low values 1 | locus YNL071W, strain lat1, hits give low values 1.03 | locus YNL128W, strain TEP1, hits give low values 1.02 | locus YNL183C, strain NPR1, hits give low values 0.959 | locus YNL233W, strain BNI4, hits give low values 1.01 | locus YNL248C, strain rpa49, hits give low values 1.04 | locus YNL250W, strain rad50, hits give low values 1.01 | locus YNL271C, strain bni1, hits give low values 1.02 | locus YNL298W, strain CLA4, hits give low values 1.03 | locus YNL307C, strain MCK1, hits give low values 1.02 | locus YNL322C, strain KRE1 (second series), hits give low values 1.05 | locus YNL322C, strain KRE1, hits give low values 1 | locus YNR049C, strain mso1, hits give low values 1.03 | locus YNR052C, strain pop2, hits give low values 1.01 | locus YOL012C, strain htz1 0.825 | locus YOL147C, strain pex11, hits give low values 1.02 | locus YOR001W, strain rrp6, hits give low values 0.997 | locus YOR061W, strain CKA2, hits give low values 1.01 | locus YOR069W, strain VPS5, hits give low values 1 | locus YOR070C, strain gyp1, hits give low values 1.05 | locus YOR080W, strain dia2, hits give low values 1.03 | locus YOR083W, strain WHI5, hits give low values 1.03 | locus YOR106W, strain vam3, hits give low values 1.05 | locus YOR136W, strain idh2, hits give low values 1.02 | locus YOR144C, strain elg1, hits give low values 1.02 | locus YOR184W, strain ser1, hits give low values 1.03 | locus YOR231W, strain MKK1, hits give low values 0.993 | locus YOR265W, strain rbl2, hits give low values 1.05 | locus YOR270C, strain vph1, hits give low values 1.07 | locus YOR290C, strain snf2, hits give low values 0.981 | locus YOR316C, strain cot1, hits give low values 1.02 | locus YPL051W, strain arl3, hits give low values 1.02 | locus YPL055C, strain LGE1, hits give low values 1.01 | locus YPL078C, strain atp4, hits give low values 1.03 | locus YPL106C, strain sse1, hits give low values 1.02 | locus YPL240C, strain hsp82, hits give low values 1.04 | locus YPL256C, strain CLN2, hits give low values 0.977 | locus YPR119W, strain clb2, hits give low values 1.03 | locus YPR141C, strain kar3, hits give low values 1.02 | locus YPR163C, strain tif3, hits give low values 1.03 | locus YPR167C, strain met16, hits give low values 1.02 | strain wtn01, hits give low values 1.03
